Screening results deposited in PubChem by several laboratories.
NALP3 yeast inh: inhibitors of NALP3 inflammasome in yeast; inhibition, % at 10 µM; Yeast reconstituted NLRP3/ASC/caspase-1, beta-gal luminescence, 24 h; hit rate 0.39% among 330,000;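 active = inhibition of 50% or more; inactive = inhibition below 50%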
SKKanGAS inh: blocks kanamycin growth of S. pyogenes SKKanGAS strain; inhibition, % at 7.5 µM; hit rate 1.3% among 300,000; AID 1662; BacTiter-Glo, 6 h;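 active = mean replicate score, as percent of positive control median, at least 50; inconclusive = mean below 50 but one replicate at or above 50; inactive = mean and every replicate below 50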;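 also: strain carries kanamycin resistance gene driven by streptokinase promoter and grows in 40 µg/ml kanamycin; loss of luminescence reflects streptokinase promoter inhibition or plain growth inhibition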
PfHsp90 set2: growth inhibition of yeast expressing Plasmodium Hsp90; S. cerevisiae expressing PfHsp90, BacTiter-Glo ATP, 48 h; yeast lacking PDR1 and PDR3 efflux regulators; inhibition, % at 9.4 µM; hit rate 0.32% among 310,000; AID 504621;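 active = every replicate shows inhibition above about 80%, whatever the replicate mean, limit read from the data; inconclusive = mean inhibition reaches the set limit but some replicate falls short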
TIM10 inh: inhibits growth of TIM10 yeast strain; S. cerevisiae TIM10 strain growth, BacTiter-Glo luminescence, 24 h; inhibition, % at 10 µM; hit rate 1.4% among 330,000;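 active = inhibition of 40% or more at the single tested concentration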;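 also: wild-type TIM10 isogenic control strain grown at permissive 25 °C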
tim10-1 inh: inhibits growth of tim10-1 mutant yeast; hit rate 2.2% among 330,000; inhibition, % at 20 µM; S. cerevisiae tim10-1 ts strain growth, BacTiter-Glo, 24 h;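 active = inhibition of at least 40%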;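 also: mutant grown at 25 °C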
tim23-1 inh: growth inhibitors of tim23-1 mutant yeast; S. cerevisiae tim23-1 growth, BacTiter-Glo luminescence, 24 h; AID 463212; inhibition, % at 20 µM; hit rate 1.3% among 330,000;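 active = growth inhibition of the mutant yeast at or above 50%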;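 also: temperature-sensitive mutant grown at 25 °C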
Large screens that a line does not name were inactive. Most compounds without a hit are left out; they make up all but 4.6% or so of the library.

Cc1ccsc1C(=O)N/N=C/c1ccc2c(c1)OCO2	none
N#Cc1ccc(-c2ccccc2)nc1SCC(=O)c1cc2ccccc2oc1=O	SKKanGAS inh 108.8
CC(=O)N(C1=C(Cl)C(=O)c2ccccc2C1=O)C1CCCCC1	SKKanGAS inh 52.9, PfHsp90 set2 109.1
N=c1c(-c2nc3ccccc3[nH]2)cc(C(=O)c2ccco2)nn1-c1ccccc1	none
Cc1cccc(NC(=O)c2ccc3c(c2)OCCO3)c1	none
Cc1ccc(S(=O)(=O)Nc2nc(-c3ccccc3)cs2)cc1	none
O=C(Nc1ccc(Nc2ccccc2)cc1)C(Cl)Cl	none
CCn1nc(C)cc1C(=O)N1CCCC(CCC(=O)NCc2ccccc2F)C1 (centres undefined)	none
CCn1c(=O)c(C(=O)NNC(=O)c2ccccc2F)c(O)c2ccccc21	SKKanGAS inh 90
CNC[C@@H](CC1CCCCC1)NC[C@H](CC(C)C)NCCc1cccc(C(F)(F)F)c1	SKKanGAS inh 87.5
Cc1nc(N2CCN(C)CC2)c2c(C)c(C(=O)Nc3ccc(C)c(F)c3)sc2n1	none
Cc1cccc(Nc2nc(N)nc(CN3CCN(c4ccccc4F)CC3)n2)c1	SKKanGAS inh 71.9
CC(C)Cc1ccc(C(C)C(=O)Nc2ccccc2O)cc1 (centres undefined)	none
O=C(/C=C/c1ccc(F)cc1)NC(=S)NNC(=O)c1cnccn1	SKKanGAS inh 109, PfHsp90 set2 108
C[n+]1c(/C=C/c2ccc(O)cc2)ccc2ccccc21	none
CCc1cc2c3c([nH]c2cc1S(=O)(=O)NCCCOC)CC(C)(C)CC3=O	none
Cc1cccc(-c2nnc(NC(=O)c3ccc(Cl)cc3)o2)c1	SKKanGAS inh 121.5 (no result: PfHsp90 set2)
O=C(Nc1nnc(-c2cccnc2)o1)c1cccc(Cl)c1	SKKanGAS inh 78.7
O=C(O/N=C1/CCSc2ccccc21)c1ccc(F)cc1	none (no result: SKKanGAS inh)
CN(Cc1ccccc1)S(=O)(=O)c1ccc2[nH]c(=O)ccc2c1	none
CSCCC(NC(=O)c1ccccc1)C(=O)NCCc1ccc2c(c1)OCCO2 (centres undefined)	none (no result: SKKanGAS inh)
Cc1cccc(NS(=O)(=O)c2ccc(C3CCCCC3)cc2)c1	SKKanGAS inh 108.5
CCc1nc(N2CCN(CC(=O)NCC3CCCO3)CC2)c(C#N)c2c1COC(C)(C)C2 (centres undefined)	none
CCc1ccccc1NC(=O)NNS(=O)(=O)c1cc(C)ccc1C	SKKanGAS inh 51.2
Oc1ccccc1/C=N/NC(=S)NCCc1ccccc1	SKKanGAS inh 96 (no result: NALP3 yeast inh, TIM10 inh, tim10-1 inh, tim23-1 inh)
COc1ccccc1Nc1nc(N)nc(CN2CCN(c3ccccc3F)CC2)n1	SKKanGAS inh 62.4
COc1c(N2CCN[C@H](C)C2)c(F)cc2c(=O)c(C(=O)O)cn(C3CC3)c12	SKKanGAS inh 101 (no result: PfHsp90 set2)
O=C(NCC1CCCO1)c1ccc2[nH]c3c(c2c1)CCCC3 (centres undefined)	none (no result: SKKanGAS inh, PfHsp90 set2)
CCCN(CC1CC1)c1nc(C)nc(Nc2c(Cl)cc(Cl)cc2Cl)c1Cl	SKKanGAS inh 89
CN(CC1CCCO1)S(=O)(=O)c1ccc(C(=O)Nc2nnc(-c3ccccc3)o2)cc1 (centres undefined)	SKKanGAS inh 83.6
CC(C)(C)OC(=O)CNC(=O)c1nc[nH]c1C(=O)N1CCNCC1	none
O=C(NC1CCN(C(=O)Nc2ccc(F)cc2)CC1)c1ccccc1F	none
CN1CCC(N(C)C(=O)c2cccc(S(=O)(=O)N3CCc4ccccc43)c2)CC1	none (no result: SKKanGAS inh)
O=S1(=O)Cc2cc3ccccc3cc2C1	none
Cc1c(N=NC2=C(O)CCCC2=O)c(=O)n(-c2ccccc2)n1C	none
CC(C)C[C@@H](CNCC(=O)[C@H](CC(C)C)NC(=O)c1[nH]cnc1C(=O)N[C@H](CN)CC(C)C)NC(=O)c1nc[nH]c1C(=O)N[C@@H](CC(=O)O)C(=O)O	none (no result: NALP3 yeast inh, SKKanGAS inh, TIM10 inh, tim10-1 inh, tim23-1 inh)
COc1cc2cc(Oc3ccc4ccc(=O)oc4c3)c(=O)oc2cc1O	SKKanGAS inh 59
Oc1c(C(Nc2ccccn2)c2cccnc2)cc(Cl)c2cccnc12 (centres undefined)	SKKanGAS inh 94.7, PfHsp90 set2 103.0
CC1(C)Oc2ccc3ccc(=O)oc3c2/C(=C/NNC(N)=S)C1=O	SKKanGAS inh 82.0
COc1ccc(C(C)(C)C)cc1NC(=O)COc1ccc(-c2nnco2)cc1	none (no result: SKKanGAS inh, PfHsp90 set2)
COc1cccc2c1Oc1ncccc1N(C(=O)CCC(=O)NCc1cccc(C)c1)C2	none
Cc1ccc(S(=O)(=O)NCC(c2cccnc2)N2CCc3ccccc32)cc1 (centres undefined)	none
